Sampled rows, rich in hits. Any-hit rate of the full collection: about 10%.
3T3 cytotox – NIH 3T3 cell cytotoxicity; NIH 3T3 viability, CellTiter-Glo ATP luminescence, 48-72 h; Potency, µM (highest dose often 96.7 µM), inactives show top-dose activity change, negative = cytotoxicity, most hits filed as inhibitors; actives 4.3% (n = 94,000); AID 1345082; also: % is scaled to controls: 0 for no effect and ±100 for the full control effect; nearly all actives have a fitted effect of over 55% in size
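Cells were seeded at 400 per well, treated with pin-transferred compound, and kept 48 or 72 hr at 37 °C before CellTiter-Glo addition and luminescence imaging of cellular ATP.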
HEK293 tox – HEK 293 cell cytotoxicity | HEK 293 viability, ATP luminescence (CellTiter-Glo), 48-72 h | Potency, µM (doses to about 115 µM), without a hit: top-dose activity change, negative = cytotoxicity, actives largely listed as inhibitors | actives 6.6% (n = 94,000); also: % is scaled to controls: 0 for no effect and ±100 for the full control effect; nearly all actives have a fitted effect of over 60% in size
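Cytotoxicity was scored by loss of ATP-coupled luminescence (CellTiter-Glo) in HEK 293 cells. Compound treatment ran 48 or 72 hr at 37 degree Celsius, 5% CO2, 95% humidity.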
hNpr1 antagonist – human Npr1 receptor antagonism | P16066 | HEK293 hNpr1 GloSensor cGMP, ANP-stimulated luminescence | actives 1.6% (n = 76,000) | AID 1347048 | Potency, µM (series often up to 46.3 µM), for inactives: top-dose activity change, negative = inhibition, usual class: inhibitors; calls by dose curve; also: % is scaled to controls: 0 for no effect and ±100 for the full control effect; nearly all actives have a fitted effect of over 60% in size
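HEK293 cells stably expressing human Npr1 and cGMP GloSensor pGS-40F, loaded 2 h with 2% GloSensor reagent, given compound 30 min at room temperature. Luminescence read before and 20 min after 0.1 nM hNppA.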
GPT2 inhibitor – blocks human glutamate pyruvate transaminase 2; Q8TD30; Recombinant GPT2, coupled pyruvate oxidase/HRP Amplex Red fluorescence; Potency, µM (top dose mostly 57.7 µM), inactives show at the highest dose activity change, negative = inhibition, usual class: inhibitors; actives 0.25% (n = 100,000); also: % is scaled to controls: 0 for no effect and ±100 for the full control effect; nearly all actives have a fitted effect of over 60% in size
Target sequence (Q8TD30 whole entry, looked up): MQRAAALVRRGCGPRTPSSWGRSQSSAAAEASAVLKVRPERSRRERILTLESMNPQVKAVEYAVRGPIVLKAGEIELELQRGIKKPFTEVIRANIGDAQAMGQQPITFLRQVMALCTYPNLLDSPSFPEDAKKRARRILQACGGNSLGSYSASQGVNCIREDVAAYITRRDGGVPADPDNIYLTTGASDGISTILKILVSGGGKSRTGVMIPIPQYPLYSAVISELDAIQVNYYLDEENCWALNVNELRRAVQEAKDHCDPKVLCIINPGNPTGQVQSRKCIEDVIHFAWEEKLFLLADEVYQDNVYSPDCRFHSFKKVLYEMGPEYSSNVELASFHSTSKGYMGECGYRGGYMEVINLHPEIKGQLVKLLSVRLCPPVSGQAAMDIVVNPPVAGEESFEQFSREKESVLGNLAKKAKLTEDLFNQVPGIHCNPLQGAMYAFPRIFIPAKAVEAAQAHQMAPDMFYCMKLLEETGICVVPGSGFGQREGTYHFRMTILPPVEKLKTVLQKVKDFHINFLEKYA
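Inhibition is scored from Amplex Red fluorescence generated when pyruvate oxidase and HRP act on pyruvate released by GPT2. Reactions contain 10ng/uL enzyme, 250uM a-KG and 2mM L-alanine and run 30 min at room temperature.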
FLuc inh – inhibitors of firefly (Photinus pyralis) luciferase. Potency, µM (doses to about 115 µM), usual class: inhibitors. actives 2.5% (n = 76,000). purified P. pyralis luciferase, luminescence, biochemical; also: % is scaled to controls: 0 for no effect and ±100 for the full control effect; nearly all actives have a fitted effect of over 65% in size
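Purified 10nM P. pyralis luciferase with 10uM D-luciferin and 10uM ATP in 50mM Tris acetate pH 7.5, 10mM Mg acetate, 0.01% Tween-20, 0.05% BSA. qHTS titration; luminescence read by CCD imager.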
Npr1 antag conf – hNpr1 antagonism, confirmation assay; shares compounds with hNpr1 antagonist; HEK293 hNpr1 cGMP GloSensor luminescence, ANP-stimulated; Potency, µM (series often up to 57.6 µM), inactives show at the highest dose activity change, negative = inhibition, hits mostly inhibitors; actives 76% (n = 1,400); AID 1347044; calls by dose curve; also: nearly all actives have a fitted effect of over 70% in size
NPR2 antag – selectivity test of Npr1 antagonists against human Npr2 | shares compounds with hNpr1 antagonist | HEK293 hNpr2 GloSensor cGMP luminescence, CNP-stimulated | Potency, µM (doses to about 57.6 µM), for inactives: at the highest dose activity change, negative = inhibition, most hits filed as inhibitors | actives 67% (n = 1,400) | AID 1347046; calls by dose curve; also: nearly all actives have a fitted effect of over 70% in size
FLuc inh counter – counter-screen for Npr1 antagonists: firefly luciferase inhibitors. shares compounds with hNpr1 antagonist. purified FLuc enzyme, luminescence, Km substrate. Potency, µM (series often up to 57.6 µM), for the others: at the highest dose activity change, negative = inhibition, hits mostly inhibitors. actives 0.7% (n = 1,400). AID 1347047; also: 0% is about no effect
GloSensor ctrl – counter-screen for Npr1 antagonists: GloSensor control cell line; shares compounds with hNpr1 antagonist; HEK293 GloSensor cGMP, SNP-stimulated, luminescence; Potency, µM (doses to about 57.6 µM), without a hit: at the top dose activity change, negative = inhibition, usual class: inhibitors; actives 69% (n = 1,400); calls by dose curve; also: % is scaled to controls: 0 for no effect and ±100 for the full control effect; nearly all actives have a fitted effect of over 70% in size
* marks the source's active call; other numbers are inactive results; i = inactive; ? = inconclusive; nt = no result given; [ ] = another dose, or the depositor's remark. Unless noted, calls follow the shape of the dose curve; as a rule, active = well fitted curve in the direction sought with a large enough effect; inconclusive = small, poorly fitted or top-dose-only effect, or another doubt; inactive = no such curve, though single readings can be large; an effect the other way counts as inactive or inconclusive. Potency is read from the fitted curve at half-maximal effect.

SMILES | 3T3 cytotox | HEK293 tox | hNpr1 antagonist | GPT2 inhibitor | FLuc inh | Npr1 antag conf | NPR2 antag | FLuc inh counter | GloSensor ctrl
O=C(c1cccc(F)c1)N1CCC2(CC1)N=C(c1ccc(Br)cc1)NO2 | ? | ? | ? | i | i | nt | nt | nt | nt
Cc1nn(-c2ccccc2)c2c1C(C(C)C)N(C1CN(C(=O)c3ccccn3)C1)C2=O (stereo unspecified) | ? | -28% | nt | nt | nt | nt | nt | nt | nt
Cc1ccc(NC(=O)O[C@@H]2CC[C@]3(C)[C@H](CC[C@H]4OC(=O)C[C@H]43)[C@]2(C)CO)cc1 | -13%[138 µM] | -23%[172 µM] | ? | 1%[88.5 µM] | i | ? | ? | -5%[86.2 µM] | 40µM*
Cc1cc(=O)n(CC(=O)Nc2cccc(Cl)c2)c(N2CCc3ccccc3C2)n1 | 14µM* | ? | 20µM* | i | i | -30% | -23% | 1% | ?
O=C(Nc1ccc(Oc2ccccc2)cc1)c1cc2n(n1)CC(c1ccc(Cl)cc1)OC2 (stereo unspecified) | -28% | ? | 3.5µM* | -1% | i | 3.9µM* | 4.8µM* | 2% | 3.9µM*
CCC(=O)N(C1CCOCC1)C1CCN(S(=O)(=O)c2ccc(F)cc2F)CC1 | -12% | 2% | -2% | i | i | nt | nt | nt | nt
O=C(Nc1ccc(Cl)cc1)c1cc2n(n1)CC(c1ccc(Cl)cc1)OC2 (stereo unspecified) | ? | ? | 11µM* | 1% | i | 24µM* | ? | -2% | 27µM*
O=C(CCc1ccccc1)N1CC(Oc2ccc(-c3noc(C4CC4)n3)cc2)C1 | ? | 28µM* | 14µM* | i | i | 15µM* | 17µM* | 2% | 15µM*
COC(=O)c1ccc(CN2C(=O)[C@@H]3C[C@@H](O)CN3C3(CN(Cc4cccc(OC)c4)C3)C2=O)cc1 | -5% | -10% | -7% | -9% | i | nt | nt | nt | nt
CC(C)(C)OC(=O)N1CC(NCc2ccc(-c3ccc(OC(F)(F)F)cc3)cc2)C1 | ? | ? | nt | -26% | nt | 22µM* | 22µM* | -2% | 17µM*
COc1ccc(-c2noc(CC3CCN(C(=O)Cc4cccc(C)c4)CC3)n2)cc1 | ? | 40µM* | 13µM* | i | i | 22µM* | 19µM* | 4% | 17µM*
Cc1ccc(C2Cn3nnc(C(=O)N4CCN(C(=O)c5ccc(N(C)C)cc5)CC4)c3CO2)cc1 (stereo unspecified) | 4% | -14% | -12% | ? | i | nt | nt | nt | nt
O=C(c1cc2n(n1)CC(c1ccc(Cl)cc1)OC2)N1CCN(c2ccccn2)CC1 (stereo unspecified) | ? | ? | -28% | i | i | nt | nt | nt | nt
COc1ccc(C(=O)N2CCCC2C(=O)N2CCC(N3Cc4cccn4C3=O)CC2)cc1 (stereo unspecified) | -33% | -18% | nt | i | nt | nt | nt | nt | nt
Cc1noc(C)c1Cn1cc2c3c(cccc31)[C@H](CC(C)C)N[C@H](C(=O)NCCN(C)C)C2 | ? | ? | -1% | i | i | nt | nt | nt | nt
COc1ccc(C2=NOC3(CCN([S+](=O)([O-])c4cccc(OC)c4)C3)C2)cc1 (stereo unspecified) | ? | 28µM* | 13µM* | 4% | i | 24µM* | 27µM* | 0% | 24µM*

Bioassay records from PubChem BioAssay.
